Results published in PubChem BioAssay (NCI).
About 83,000 compounds went through this panel and 20% of them were active in at least one assay; those are over-represented in the sample as a whole.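 Cells were grown in 96-well plates and exposed to the test compound at a single concentration for 48 hours; results are reported as percent growth, with values below 10 considered active.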 Unmarked numbers belong to inactive results. Activity calls are given as the source filed them.

What was measured:
Assay in all cases: NCI-60 one-dose screen, 48 h (100 = growth as untreated, 0 = no growth, -100 = all killed)
Conditions in all cases: 10 µM unless noted
NCI-H23 lung = test system: NCI-H23 lung
NCI-H226 lung = test system: NCI-H226 lung
NCI-H322M lung = test system: NCI-H322M lung
HOP-62 NSCLC = test system: HOP-62 NSCLC
NCI-H460 lung = test system: NCI-H460 lung
HOP-92 NSCLC = test system: HOP-92 NSCLC
NCI-H522 lung = test system: NCI-H522 lung
A549/ATCC NSCLC = test system: A549/ATCC NSCLC
786-0 renal = test system: 786-0 renal
COLO 205 colon = test system: COLO 205 colon
DU-145 prostate = test system: DU-145 prostate
K-562 leukemia = test system: K-562 leukemia
MALME-3M melanoma = test system: MALME-3M melanoma
MDA-MB-231 breast = test system: MDA-MB-231 breast
RXF 393 renal = test system: RXF 393 renal
SF-268 CNS = test system: SF-268 CNS
SF-295 CNS = test system: SF-295 CNS
SF-539 CNS = test system: SF-539 CNS
UACC-257 melanoma = test system: UACC-257 melanoma
M14 melanoma = test system: M14 melanoma

Row | Compound | growth (NCI-H23 lung) | growth (NCI-H226 lung) | growth (NCI-H322M lung) [%] | growth (HOP-62 NSCLC) | growth (NCI-H460 lung) | growth (HOP-92 NSCLC) | growth (NCI-H522 lung) | growth (A549/ATCC NSCLC) | growth (786-0 renal) | growth (COLO 205 colon) | growth (DU-145 prostate) [%] | growth (K-562 leukemia) | growth (MALME-3M melanoma) | growth (MDA-MB-231 breast) | growth (RXF 393 renal) | growth (SF-268 CNS) [%] | growth (SF-295 CNS) | growth (SF-539 CNS) | growth (UACC-257 melanoma) [%] | growth (M14 melanoma)
1 | COc1cc(/C=C/C(=O)c2ccc(Oc3ncnc4ccccc34)cc2)cc(OC)c1OC | 80.3% | 98.5% | 69.5 | 81.9% | 84.5% | 109% | 52.7% | 73.1% | 82.2% | 109% | 21.4 | 12.1% | 98.9% | 86.5% | 84.3% | 81.1 | 86.7% | 63.6% | 93.3 | 73.8%
2 | CN(C)c1ccc(/C=c2\s/c(=C\C(=O)C(C)(C)C)[nH]c2=O)cc1 | 98% | 101% | 86.7 | 101% | 104% | 94.5% | 78.1% | 79.7% | 93.2% | 97.7% | 93.1 | 111% | 93.6% | 118% | 122% | 93.5 | 94.9% | 96.6% | 96.1 | 101%
3 | COc1cc(-c2nc3ccccc3s2)ccc1OCc1nc2n(n1)S(=O)(=O)c1ccccc1N2c1ccccc1 | 109% | 95.7% | 92.9 | 88.2% | 110% | 70.8% | 85.4% | 110% | 95.1% | 113% | 110 | 81.7% | 66.7% | 79.5% | 114% | 102 | 107% | 104% | 112 | 120%
4 | C#C[C@@]1(O)[C@@H](CO)O[C@@H](n2cc(C(F)(F)F)c3c(N)ncnc32)[C@@H]1O | 2.72% (active) | -12.1% (active) | 16 | 7.02% (active) | 2.05% (active) | -13.7% (active) | -52.5% (active) | -4.98% (active) | 4.52% (active) | -77.1% (active) | 10.2 | 5.44% (active) | -22% (active) | 14% | -30.3% (active) | 11.9 | 7.42% (active) | -25.3% (active) | 21 | 9.25% (active)
5 | COc1ccc(Cl)cc1NC(=O)c1cc2c(n1C)-c1nc(NC(=O)C(C)(C)C)sc1CC2 | 87.8% | 89.6% | 91.3 | 76.4% | 98.1% | 67.9% | 69% | 77.2% | 94.7% | 97.7% | 98.6 | 92.2% | 106% | 91.9% | 97.5% | 95.5 | 87.8% | 98.9% | 90.9 | 88.2%
6 | O=C1COc2ccccc2C(=O)N1CCCCNc1ccccc1 | 98.9% | 91.7% | 99.5 | 73.5% | 98.7% | 64.8% | 68.9% | 64.9% | 70.8% | 101% | 96.3 | 68.5% | 102% | 88.8% | 123% | 73.2 | 96.3% | 63.2% | 105 | 99.1%
7 | COc1ccc(/C(=C/c2cc(OC)c(OC)c(OC)c2)[N+](=O)[O-])cc1 | 24.1% | 3.77% (active) | 86.7 | 68.3% | 13% | -24.6% (active) | -37% (active) | 65.8% | -44.3% (active) | -51.5% (active) | 16.3 | 3.58% (active) | -10.8% (active) | 9.98% (active) | -85.1% (active) | 17.6 | 103% | -11.3% (active) | 31.8 | 2.06% (active)
8 | O=C1c2ccccc2OC=C(c2ccccc2)N1CCCCNc1ccc(F)cc1 | 90.1% | 87.5% | 90.3 | 85.1% | 97.9% | 21.8% | 69.5% | 68.9% | 68.2% | 67.6% | 98.9 | 68.1% | 82.3% | 74.9% | 97.9% | 78.3 | 86% | 100% | 83.6 | 76.7%
